Assay outcomes from PubChem.
In the library only some 7.5% were active in any assay of this set; here they are far more common.
ELG1 DNA repair: inhibitors of ELG1-dependent DNA repair in HEK293T cells. HEK293T ELG1-luciferase reporter, luminescence, 16 h; DNA damage induced by 5-fluorouridine. Potency, µM (titrated, usually from 46.1 µM), for inactives: at the highest dose activity change, negative = inhibition, usual class: inhibitors. actives 2.3% (n = 330,000); further: potency means the concentration at half of the fitted maximal effect; nearly all actives have a fitted effect of over 55% in size
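HEK293T cells expressing luciferase-tagged ELG1 (2,000/well) received 5-Fluorouridine plus compound or DMSO for 16 hr at 37 °C. Luciferase was read by ONE-Glo luminescence after 30 min at room temperature.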
B2AR arrestin: agonists driving beta-arrestin recruitment to human beta2-adrenergic receptor; P07550; beta-arrestin recruitment to beta2AR, cell-based reporter; Potency, µM (doses to about 46.1 µM), inactives show at the highest dose activation, actives largely listed as activators; actives 0.02% (n = 330,000);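 further: potency means the concentration at half of the fitted maximal effect; 0% = DMSO controls and full agonism = EC100 isoproterenol or metaproterenol; nearly all actives have a fitted effect of over 65% in size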
Target sequence (P07550 whole entry, looked up): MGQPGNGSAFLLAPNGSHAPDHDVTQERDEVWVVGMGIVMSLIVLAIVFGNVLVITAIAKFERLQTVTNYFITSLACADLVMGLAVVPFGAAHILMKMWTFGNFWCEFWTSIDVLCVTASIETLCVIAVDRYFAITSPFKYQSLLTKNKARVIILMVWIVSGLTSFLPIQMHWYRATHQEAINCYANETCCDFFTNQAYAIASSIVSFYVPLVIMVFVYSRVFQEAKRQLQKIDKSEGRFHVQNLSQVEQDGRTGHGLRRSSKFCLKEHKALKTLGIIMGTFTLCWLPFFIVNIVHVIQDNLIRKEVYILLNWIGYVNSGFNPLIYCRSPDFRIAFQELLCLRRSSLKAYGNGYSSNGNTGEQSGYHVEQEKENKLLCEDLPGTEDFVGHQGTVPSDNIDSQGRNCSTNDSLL
Gal4-VP16 FLuc: inhibits Gal4-VP16 luciferase reporter, ROR gamma counter-screen. Drosophila S2 Gal4-VP16 UAS-luciferase, luminescence, 20 h. Potency, µM (highest dose often 53.6 µM), for inactives: at the top dose activity, negative = inhibition, actives largely listed as inhibitors. actives 3.5% (n = 310,000). AID 2546;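 further: Gal4-VP16 expression switched on by copper sulfate through the metallothionein promoter; potency means the concentration at half of the fitted maximal effect; nearly all actives have a fitted effect of over 50% in size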
RORgamma inh: ROR gamma (mouse) transcription inhibition; Drosophila S2 Gal4-RORgamma UAS-luciferase reporter, 20 h; Potency, µM (top dose mostly 53.6 µM), for the others: at the top dose activity change, negative = inhibition, most hits filed as inhibitors; actives 5.4% (n = 310,000); AID 2551; further: potency means the concentration at half of the fitted maximal effect; nearly all actives have a fitted effect of over 60% in size
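Schneider cells (Drosophila), stable Gal4 DBD–ROR gamma + UAS-luc; 1 hr cmpd preincubation; Cu2+ induction 700 uM final; 20 hr ambient; luminescence.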
TSHR antag: human thyrotropin receptor antagonism; TSHR-expressing cells, TSH-stimulated cAMP HTRF, 2 h; stronger effect = lower value; activity change, negative = inhibition, % at 11.5 µM; actives 0.2% (n = 330,000); AID 504810;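 active means activity change below a set negative limit, meaning inhibition stronger than a set level, cut at about -70% in these data; inconclusive means activity change between two set negative limits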
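TSHR-expressing cells were treated with compounds, then stimulated with TSH at EC80 (4nM final) for 2 hours at 37 deg C. Cellular cAMP was measured by HTRF competition between lysate cAMP and cAMP-d2 for a cryptate-labelled anti-cAMP antibody.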
* hit, by the source's call; ? = inconclusive; · = not tested or not shown; [ ] = dose if it differs, or a comment. Unless noted, the call rests on the fitted dose curve; in most records, active means well fitted curve in the direction sought with a large enough effect; inconclusive means small, poorly fitted or top-dose-only effect, or another doubt; inactive means no such curve, though single readings can be large; an effect the other way counts as inactive or inconclusive. Unless noted, on the % scale 0 is the no-effect control and ±100 the full control effect.

SMILES | ELG1 DNA repair | B2AR arrestin | Gal4-VP16 FLuc | RORgamma inh | TSHR antag
Oc1ccc(NC(=S)Nc2ccc(F)cc2)cc1 | 14.2% | 0.3% | -6.3% | 24.5% | 9.6
N#Cc1c(C(F)(F)F)cc(-c2ccc(F)cc2)[nH]c1=O | 18.3µM* | -0.5% | -5.3% | ? | 32.7
O=C(O)CSc1cc(NS(=O)(=O)c2ccc(Cl)cc2)c2ccccc2c1O | ? | -0.7% | ? | -24.4% | -6.5
O=C(N/N=C/c1cccs1)c1cccc2cc[nH]c12 | -3.6% | -1.0% | ? | 2.82µM* | -12.7
CC(=O)O[C@H]1CC2(C)[C@@H](C[C@@H](O)[C@H]3[C@@]4(C)CC[C@@H](O)[C@@H](C)[C@@H]4CC[C@@]32C)C1=C(CCC=C(C)C)C(=O)O (some centres undefined) | · | · | · | · | -11.1
CCC(=O)NC(Nc1sc2c(c1C(=O)OC)CCC2)C(Cl)(Cl)Cl (centres undefined) | ? | 3.5% | -0.6% | -3.0%[10 µM] | -72.0*
Cc1ccc(NC(=S)NNC(=S)NCc2ccccc2)cc1 | 8.1% | -0.7% | -10.2% | -24.2% | -4.4
O=c1cc(CN2CCN(C/C=C/c3ccccc3)CC2)c2cc(O)c(-c3ccccc3)cc2o1 | 9.1% | -4.0% | -24.4% | 8.1% | -0.2
c1csc(CNc2ccnc(-c3ccc4c(c3)OCO4)n2)c1 | · | · | 2.2% | -118.1% | ·
Cc1nc(-c2ccccc2)cn(O)c1=O | -2.6% | -1.4% | -72.0% | 6.31µM* | 14.8
Cc1ccc(OCc2nnc(SCC(=O)N3CCOCC3)n2C)cc1 | 3.4% | 0.1% | -0.4% | 10.8% | 8.2
O=C(CSc1nnc(-c2cccnc2)n1Cc1ccco1)Nc1nc(-c2ccc(F)cc2)cs1 | 20.6µM* | -0.2% | 2.7% | ? | -15.4
COc1cccc(-c2cc(C(=O)Nc3cc(OC)c(OC)c(OC)c3)no2)c1 | 23.1µM* | 0.3% | -10.5% | 12.4% | -25.7
Cc1ccc(CO)cc1 | · | · | -7.0% | 1.0% | ·
N#C/C(=C(/O)c1cccs1)c1nc2ccccc2[nH]1 | -4.2% | -0.5% | ? | ? | -27.7
CCOc1cc(CNn2cn[nH]c2=S)cc(Cl)c1OCc1ccccc1F | -22.1% | -0.3% | 6.31µM* | 7.94µM* | -29.3
Cc1cnc(NC(=O)c2ccc(OCC3CCCO3)cc2)s1 (centres undefined) | ? | 0.2% | ? | 7.94µM* | -3.6
CCN1CCCC1CNc1ccc(S(C)(=O)=O)cc1[N+](=O)[O-] (centres undefined) | -11.0% | 0.1% | -7.2% | -9.0% | -4.8
CNC(=S)NNC(=O)c1ccccc1Cl | 0.0% | -0.4% | -3.2% | ? | -2.8
Cc1ccc(-n2nnnc2SC(C)C(=O)NCC(=O)Nc2ccc(F)c(F)c2F)c(C)c1 (centres undefined) | 18.4µM* | -0.9% | -10.8% | 128.7% | -1.5
CC(=O)C1=C(c2ccccc2)N(C(C)=O)n2c(C)nnc2S1 | -20.8% | -0.7% | 17.8µM* | 11.2µM* | -14.4
S=C(NCCc1ccccc1)N/N=C/c1ccc(Cl)cc1 | 2.7% | -0.2% | ? | ? | 0.8
COC(=O)C(Cc1ccc(O)cc1)NC(=O)CCc1ccco1 (centres undefined) | 8.8% | -0.2% | -1.5% | -8.8% | -6.1
Cn1c(=O)c(CCc2ccccc2)nc2cnc(N3CCOCC3)nc21 | · | · | 5.8% | ? | ·
COCc1cc(=O)[nH]c(Nc2nc3ccc(C)cc3o2)n1 | ? | 0.3% | 3.16µM* | 4.47µM* | -4.1
O=C(Nc1cccc(S(=O)(=O)N2CCCCC2)c1)c1ccc(OCC2CCCO2)cc1 (centres undefined) | 13µM* | 0.3% | ? | ? | -21.1
CCCS(=O)(=O)c1cnc(C2COc3ccccc3O2)nc1N (centres undefined) | ? | 0.0% | 1.26µM* | 0.631µM* | -19.3
CC1/C(=N/O)CC(c2ccccc2)NC1c1ccccc1 (centres undefined) | -3.1% | 0.7% | -15.8% | -9.8% | -12.1
S=C(NCc1ccccc1)NCc1ccc(CNC(=S)NCc2ccccc2)cc1 | -3.9% | -0.7% | 3.4% | 1.5% | -7.7
